“And” between values parts separate entries of the source, which are not always exact repeats. Equal entries are not always repeated. The campaign covered roughly 5,500 compounds. About 2,000 (36%) were called active. About 18% were inconclusive and are not listed. Rule as the data show it: active = normalized growth mostly below about 0.91 (no sharp cut-off); inconclusive = no clear call, values can overlap the other calls; inactive = mostly above about 0.92. The list shows a part of the results.
Test: chemical genetic growth profiling, strain panel (AID 1159580);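 also: tested at 20 µM; growth read once vehicle control cultures reached saturation at 30 °C; 1 = growth at the plate median or of vehicle wells; lower values mean less growth of the strain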
Conditions: S. cerevisiae deletion strains, growth OD

Measured: normalized growth

OCCN1CCN(CCCN2c3ccccc3Sc3ccc(Cl)cc32)CC1
active: locus YAL026C, strain drs2, hits give low values 0.674 | locus YDR137W, strain rgp1, hits give low values 1.33 [resistant]
inactive: locus YAL013W, strain DEP1, hits give low values 1.02 and 1.01 | locus YAL021C, strain ccr4, hits give low values 1 | locus YAL030W, strain snc1, hits give low values 1.01 | locus YAL040C, strain CLN3, hits give low values 0.984 | locus YBL061C, strain skt5, hits give low values 0.996 | locus YBR009C, strain hhf1, hits give low values 0.998 | locus YBR021W, strain FUR4, hits give low values 0.988 | locus YBR023C, strain chs3, hits give low values 0.996 | locus YBR171W, strain sec66, hits give low values 1.01 | locus YBR229C, strain ROT2, hits give low values 1.01 | locus YBR231C, strain swc5, hits give low values 1 | locus YBR279W, strain paf1, hits give low values 0.998 | locus YCL011C, strain gbp2, hits give low values 0.997 | locus YCL016C, strain dcc1, hits give low values 0.994 | locus YCL029C, strain bik1, hits give low values 0.984 | locus YCL061C, strain MRC1 (second series), hits give low values 1.01 | locus YCL061C, strain MRC1, hits give low values 1 | locus YCL069W, strain vba3, hits give low values 1.01 | locus YCR088W, strain abp1, hits give low values 1.01 | locus YDL005C, strain med2, hits give low values 1.01 | locus YDL035C, strain GPR1, hits give low values 0.996 | locus YDL040C, strain nat1, hits give low values 1 | locus YDL074C, strain BRE1, hits give low values 0.955 | locus YDL101C, strain DUN1, hits give low values 1.01 | locus YDL134C, strain PPH21, hits give low values 1.02 | locus YDL185W, strain tfp1, hits give low values 0.996 | locus YDL192W, strain arf1, hits give low values 1.01 | locus YDR001C, strain nth1, hits give low values 1 | locus YDR069C, strain doa4, hits give low values 0.987 | locus YDR101C, strain arx1, hits give low values 0.959 | locus YDR150W, strain NUM1, hits give low values 1.03 | locus YDR159W, strain sac3, hits give low values 1.01 | locus YDR162C, strain NBP2, hits give low values 1 | locus YDR195W, strain ref2 1.12 | locus YDR297W, strain sur2, hits give low values 0.997 | locus YDR318W, strain mcm21, hits give low values 0.966 | locus YDR334W, strain swr1, hits give low values 1 | locus YDR335W, strain msn5, hits give low values 1 | locus YDR363W, strain ESC2, hits give low values 0.995 | locus YDR388W, hits give low values 0.979 | locus YDR392W, strain spt3, hits give low values 0.998 | locus YDR502C, strain sam2, hits give low values 0.96 | locus YEL003W, strain gim4, hits give low values 0.988 | locus YEL037C, strain rad23, hits give low values 1 | locus YEL061C, strain CIN8 (second series), hits give low values 1 | locus YEL061C, strain CIN8, hits give low values 1.01 | locus YER002W, strain NOP16, hits give low values 1.04 | locus YER015W, strain faa2, hits give low values 1 | locus YER016W, strain bim1, hits give low values 1 | locus YER110C, hits give low values 0.998 | locus YER111C, strain swi4, hits give low values 1 | locus YER155C, strain BEM2 (second series), hits give low values 0.971 | locus YER155C, strain BEM2, hits give low values 1.03 | locus YER167W, strain BCK2, hits give low values 1.01 | locus YFR010W, strain ubp6, hits give low values 0.976 | locus YGL078C, strain dbp3, hits give low values 0.994 | locus YGL086W, strain mad1, hits give low values 0.993 | locus YGL167C, strain pmr1, hits give low values 0.989 | locus YGL173C, strain kem1, hits give low values 0.972 | locus YGL227W, strain vid30, hits give low values 1.01 | locus YGL240W, strain doc1, hits give low values 1.04 | locus YGL248W, strain PDE1, hits give low values 1.02 | locus YGL253W, strain hxk2, hits give low values 0.997 | locus YGR078C, strain PAC10, hits give low values 0.997 and 0.999 | locus YGR135W, strain pre9, hits give low values 0.958 | locus YGR229C, strain SMI1, hits give low values 0.958 | locus YGR252W, strain gcn5, hits give low values 0.931 | locus YHR013C, strain ard1, hits give low values 0.995 | locus YHR027C, strain rpn1, hits give low values 0.988 | locus YHR030C, strain SLT2, hits give low values 1.02 and 0.987 | locus YHR079C, strain IRE1 (second series), hits give low values 0.984 | locus YHR079C, strain IRE1, hits give low values 0.993 | locus YHR094C, strain hxt1, hits give low values 0.992 | locus YHR129C, strain ARP1, hits give low values 1.01 | locus YHR142W, strain chs7, hits give low values 1.01 | locus YHR200W, strain rpn10, hits give low values 0.986 | locus YIL066C, strain RNR3, hits give low values 0.998 | locus YIL073C, strain SPO22, hits give low values 1.01 | locus YIL125W, strain kgd1, hits give low values 0.991 | locus YIR030C, strain dcg1, hits give low values 0.997 | locus YJL092W, strain hpr5, hits give low values 1 | locus YJL095W, strain BCK1 (second series), hits give low values 1 | locus YJL095W, strain BCK1, hits give low values 0.977 and 0.981 | locus YJL115W, strain asf1, hits give low values 1 | locus YJL129C, strain trk1, hits give low values 1.01 | locus YJL134W, strain LCB3, hits give low values 1.01 | locus YJL154C, strain vps35, hits give low values 1.01 | locus YJL164C, strain tpk1, hits give low values 0.988 | locus YJL166W, strain qcr8, hits give low values 1.01 | locus YJL168C, strain set2, hits give low values 0.991 | locus YJL187C, strain SWE1 (second series), hits give low values 1 | locus YJL187C, strain SWE1, hits give low values 1 | locus YJR043C, strain POL32, hits give low values 1.02 | locus YJR066W, strain TOR1, hits give low values 0.954

From PubChem BioAssay AID1159580 (chemical genetic matrix, 2015)
